# In PubChem BioAssay (NCATS):
# “And” between values parts separate entries of the source, which are not always exact repeats. Identical values can stand only once. Records with an inconclusive call do not appear. Entries that show only a call come without a potency. The source made the active and inactive calls. The call rests on the fitted dose curve; in most records, active means well fitted cell-killing curve with a large enough effect; inconclusive means small, poorly fitted or top-dose-only effect; inactive means no such curve, though single readings can be large or run the other way.
# Assay: qHTS of pediatric cancer cell lines to identify multiple opportunities for drug repurposing: Primary screen for SK-N-SH cells (AID 1347098); further: nearly all actives have a fitted effect of over 65% in size; further: potency means the concentration at half of the fitted maximal effect
# Settings: SK-N-SH viability, CellTiter-Glo luminescence, 48 h; series mostly up to 57 µM
# Summary of the method: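 Cells (500-1,000/well) rested 5 h, then received compounds for 48 h; metabolically active cells were measured by CellTiter-Glo luminescence. Final concentrations spanned up to 46 µM (MIPE, 11-point) or 0.59 nM-46 µM (NPC, 8-point) in primary screens, 11-point in follow-ups.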
row,Structure (SMILES),Potency
1,O=C1Cc2cc(CCN3CCN(c4nsc5ccccc45)CC3)c(Cl)cc2N1,inactive
2,CN1CCC(=C2c3ccccc3CC(=O)c3sccc32)CC1,24.1 µM (active)
3,Cc1ccc(-c2cc(C(F)(F)F)nn2-c2ccc(S(N)(=O)=O)cc2)cc1,inactive
4,CC(C)(C)C(=O)Oc1ccc(S(=O)(=O)Nc2ccccc2C(=O)NCC(=O)O)cc1,inactive
5,CC#C[C@]1(O)CC[C@H]2[C@@H]3CCC4=CC(=O)CCC4=C3[C@@H](c3ccc(N(C)C)cc3)C[C@@]21C,0.242 µM (active)
6,OCCN1CCN(CCCN2c3ccccc3Sc3ccc(C(F)(F)F)cc32)CC1,21.5 µM (active) and 19.4 µM (active)
7,CC1(C)O[C@H]2CC(=O)OC[C@]23[C@H]2CC[C@@]4(C)[C@H](c5ccoc5)OC(=O)[C@H]5O[C@]54[C@]2(C)C(=O)C[C@@H]13,inactive
8,Clc1ccc2c(c1)C(N1CCNCC1)=Nc1ccccc1O2,inactive
9,CN(C)C(=N)N=C(N)N,inactive
10,Clc1ccc(C(c2ccccc2Cl)C(Cl)Cl)cc1 (configuration not stated),inactive
11,CC[N+](CC)(CC)CCOc1cccc(OCC[N+](CC)(CC)CC)c1OCC[N+](CC)(CC)CC,inactive
12,CN(CCOc1ccc(NS(C)(=O)=O)cc1)CCc1ccc(NS(C)(=O)=O)cc1,inactive
13,Clc1ccc2nsnc2c1NC1=NCCN1,inactive
14,CN(C)CCCN1c2ccccc2CCc2ccc(Cl)cc21,1.52 µM (active) and 24.4 µM (active)

# Assay: qHTS of pediatric cancer cell lines to identify multiple opportunities for drug repurposing: Primary screen for NB1643 cells (AID 1347099); further: nearly all actives have a fitted effect of over 50% in size
# Settings: NB1643 neuroblastoma viability, CellTiter-Glo luminescence, 48 h; series mostly up to 46 µM
# Summary of the method: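 Readout: CellTiter-Glo luminescence, 48 h treatment. Controls DMSO (neutral) and bortezomib 2.3 µM final (positive). Potency and efficacy taken from primary-screen concentration-response curves.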
row,Structure (SMILES),Potency
1,Cc1cnc(C(=O)NCCc2ccc(S(=O)(=O)NC(=O)NC3CCCCC3)cc2)cn1,inactive
2,O=C1Cc2cc(CCN3CCN(c4nsc5ccccc45)CC3)c(Cl)cc2N1,inactive
3,CC(C)(C)C(=O)Oc1ccc(S(=O)(=O)Nc2ccccc2C(=O)NCC(=O)O)cc1,inactive
4,CC#C[C@]1(O)CC[C@H]2[C@@H]3CCC4=CC(=O)CCC4=C3[C@@H](c3ccc(N(C)C)cc3)C[C@@]21C,inactive
5,CC1(C)O[C@H]2CC(=O)OC[C@]23[C@H]2CC[C@@]4(C)[C@H](c5ccoc5)OC(=O)[C@H]5O[C@]54[C@]2(C)C(=O)C[C@@H]13,inactive
6,Clc1ccc2c(c1)C(N1CCNCC1)=Nc1ccccc1O2,inactive
7,Clc1ccc(C(c2ccccc2Cl)C(Cl)Cl)cc1 (configuration not stated),inactive
8,CC[N+](CC)(CC)CCOc1cccc(OCC[N+](CC)(CC)CC)c1OCC[N+](CC)(CC)CC,inactive
